Measurements from PubChem BioAssay (NCATS).
Where “and” joins values, the source holds several entries; their conditions need not be identical. Equal entries are not always repeated. Inconclusive results are not listed. Calls of active or inactive are those of the source. Calls follow the shape of the dose curve; as a rule, active = well fitted inhibition curve with a large enough effect; inconclusive = small, poorly fitted or top-dose-only effect; inactive = flat fitted curve, though single readings scatter.

Legend:
Experiment in all cases: qHTS profiling for inhibitors of Plasmodium falciparum proliferation (AID 504749); also: nearly all actives have a fitted effect of over 60% in size
Conditions in all cases: P. falciparum in erythrocytes, SYBR Green DNA, 72 h; series mostly up to 28.7 µM
CP335 = system: CP335
In short: (§1)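 Parasite proliferation within erythrocytes, 72 h exposure. Endpoint: SYBR Green I fluorescence after overnight lysis at room temperature. Controls: 0.29 uM artemisinin, DMSO.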

DFO2036 = system: DFO2036
In short: as §1

DIV14 = system: DIV14
In short: as §1

DIV17 = system: DIV17
In short: as §1

DIV30 = system: DIV30
In short: as §1

Dd2 = system: Dd2
In short: as §1

ECU = system: ECU
In short: as §1

FAB9 = system: FAB9
In short: as §1

GB4 = system: GB4
In short: as §1

HB3 = system: HB3
In short: as §1

ICS = system: ICS
In short: as §1

JCK = system: JCK
In short: as §1

N140 = system: N140
In short: as §1

P93_24 = system: P93_24
In short: as §1

P94_40 = system: P94_40
In short: as §1

PAD = system: PAD
In short: as §1

PC15 = system: PC15
In short: as §1

PC26 = system: PC26
In short: as §1

PC49 = system: PC49
In short: as §1

SC27B = system: SC27B
In short: as §1

Measured: Potency
Potency is read from the fitted curve at half-maximal effect.

ClC(Cl)(Cl)Cl
inactive: all assays above

O=C(NCNC(=O)NC1C(=O)NC(=O)N1CO)NC1C(=O)NC(=O)N1CO (configuration not stated)
inactive: all assays above

CC(C)(C)c1cc(O)ccc1O
active: CP335 5.36 µM | DFO2036 8.91 µM | DIV14 6.01 µM and 12 µM | DIV17 5.36 µM | DIV30 9.53 µM | Dd2 4.47 µM | ECU 7.94 µM | GB4 3.79 µM and 12 µM | HB3 10 µM | ICS 3.16 µM and 2 µM | N140 11.2 µM | P93_24 11.2 µM and 8.91 µM | P94_40 7.08 µM and 12.6 µM | PAD 11.2 µM | PC15 11.2 µM | PC26 12 µM | SC27B 7.94 µM

O=C(O)C(Cl)(Cl)Cl
inactive: all assays above

Clc1ccc(C2(Cn3cncn3)OCCO2)c(Cl)c1
inactive: all assays above

CCC(C)(S(=O)(=O)CC)S(=O)(=O)CC
inactive: all assays above

CCC(N)Cc1c[nH]c2ccccc12 (configuration not stated)
inactive: all assays above

NCC(O)c1cccc(O)c1 (configuration not stated)
inactive: all assays above

C[N+]1(C)C2CCC1CC(OC(=O)c1c[nH]c3ccccc13)C2 (configuration not stated)
inactive: all assays above

COc1ccc(OC)c(C(O)C(C)N)c1 (configuration not stated)
inactive: all assays above

O=[N+]([O-])c1cc(I)c(O)c(I)c1
inactive: all assays above

CCCC(=O)OC(C(Cl)(Cl)Cl)P(=O)(OC)OC (configuration not stated)
not listed: ICS | P93_24 | P94_40 | PC15 | PC26
inactive: all other assays above

O[C@H]1[C@H]2[C@H](O)CCCN2C[C@H]1O
inactive: all assays above

O=CC=O
inactive: all assays above
